The list is not random: actives were taken first. Their share in the collection is about 3%.
Measles CPE = protection of cells from measles virus; Measles virus-infected cells, CPE protection, absorbance; protection (pct of control), % at 4 µM; 1.5% of 140,000 active; AID 841; in the data active means protection mostly above about 24%, no sharp cut-off; inactive means mostly below about 26%
ROMK primary = modulates human ROMK potassium channel activity; 2% of 130,000 active; Tet-inducible ROMK, thallium flux fluorescence; actives lie on both sides; AID 1918; B-score at 10 µM; P48048;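 active means signal ratio slope over the read window, or its plate-corrected B-score, at least 3 SD from the plate mean, either direction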;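 further: B-score of the F/F0 ratio slope over 7 to 12 s after thallium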
Target sequence (P48048 whole entry, looked up): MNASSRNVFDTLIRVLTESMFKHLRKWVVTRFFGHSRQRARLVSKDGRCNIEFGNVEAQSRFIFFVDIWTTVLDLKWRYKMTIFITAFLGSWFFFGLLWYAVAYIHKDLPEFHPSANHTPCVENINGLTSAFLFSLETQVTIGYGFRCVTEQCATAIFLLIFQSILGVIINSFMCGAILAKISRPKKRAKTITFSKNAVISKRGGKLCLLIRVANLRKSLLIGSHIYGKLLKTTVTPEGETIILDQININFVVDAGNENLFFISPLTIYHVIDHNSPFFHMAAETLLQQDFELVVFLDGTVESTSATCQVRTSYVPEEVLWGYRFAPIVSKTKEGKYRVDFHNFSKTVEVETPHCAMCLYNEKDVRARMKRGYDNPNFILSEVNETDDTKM
Insulin prom inh = TRM-6 insulin promoter activity inhibition; TRM-6 cells (human fetal islet line), insulin promoter-eGFP reporter, imaging; reporter expression induced with tamoxifen; inhibition, % at 2 µM; 0.9% of 130,000 active;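 active means inhibition above the mean plus 3 SD, with well images judged a real hit on visual review, cut at about 60% in these data, passing the limit was not always enough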
SDO1 yeast rescue = compounds rescuing growth of sdo1-depleted yeast, bone marrow failure model. 0.21% of 140,000 active. z-score at 10 µM. S. cerevisiae sdo1-depleted JHY4D growth rescue, OD600 30 h; stronger effect = higher value; pdr5 snq2 efflux-pump mutant strain;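 active means z-score above 3 at both the 24 hr and the 30 hr optical density reads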;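 further: z-score against mean and SD of all compound wells on the same plate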
* marks the source's active call; other numbers are inactive results; x = no result shown.

SMILES	Measles CPE	ROMK primary	Insulin prom inh	SDO1 yeast rescue
CC(C)C(=O)c1cc2c(cc1NC(=O)c1cccs1)OCCO2	41	x	71*	-1.2
O=C(O)/C=C/C(=O)Nc1ccc(Oc2ncnc3cc(Cl)ccc23)nc1	x	-0.12	x	x
CCOC(=O)C1C(=O)C(C(C)=O)C(=O)CC1CC(C)SCC (configuration not stated)	7	0.0069	-20	0.01
Cc1ccc(S(=O)(=O)CCc2nnc(N)s2)cc1	7	x	19	0.38
CCc1cccc(C)c1NC(=O)CSc1nc2ccccc2n1CC(=O)N(C)C	2	x	x	0.71
Cc1cc2cc(CNC(=O)c3ccc(S(=O)(=O)N4CCCCC4)cc3)ccc2[nH]1	35*	x	x	0.03
COc1cccc(N=c2oc3ccccc3cc2-c2nc3ccccc3[nH]2)c1	12	0.33	83*	-2.2
CCCCCCCCNc1ncnc2ccccc12	40	-0.99	53	-1.7
CC(C)Sc1nc2ccccc2[nH]1	x	-0.0043	78*	x
COC(=O)/C(=C/c1c[nH]c2ccccc12)NC(C)=O	16	0.22	40	-0.9
CCCC(=O)Nc1c(C(=O)OCC)[nH]c2ccccc12	39*	x	x	0.12
CCOc1ccc(S(=O)(=O)N(C)C)cc1-c1nc2c(C(C)(C)C)nn(C)c2c(=O)[nH]1	30	-1.8	20	0.23
O=C(NC(=S)Nc1ccc(S(=O)(=O)N2CCCCC2)cc1)c1ccccc1	6	2.8*	3	-0.7
O=C(Cc1ccccc1F)Nc1nc(-c2cccs2)cs1	57*	-1.4	-6	-1.9
O=C(Cn1cc(C(F)(F)F)ccc1=O)N/N=C/c1ccccc1	x	-0.88	x	x
Fc1ccc(CN2CCN(c3ncccn3)CC2)cc1	36*	0.13	-32	0.54
COc1ccc(Nc2nc(N)nc(CSc3nncn3C)n2)cc1	1	x	77*	0.24
COc1cccc(C(=O)c2c[nH]c(C(=O)NCc3cccnc3)c2)c1	x	-1	x	x
O=c1c2c3c(sc2nc2n1CCC2)CCCCC3	x	-0.92	x	x
CCOc1ccc(-n2nc3c(SCCN4CCCC4)nnc(C)c3c2C)cc1	9	-0.45	23	1.2
COc1ccc(NC(=O)c2cc([N+](=O)[O-])ccc2O)cc1	x	4.5*	x	x
O=c1[nH]c(-c2ccccn2)cc2ccccc12	5	1.3	67*	1.9
COC(=O)c1ccc2c(=O)n(-c3ccccc3F)c(=S)[nH]c2c1	x	-0.41	100*	x
CCOC(=O)CSc1ccc(-c2nc3ccccc3[nH]2)cn1	10	x	57	-1.9
CCn1c(=O)n(CC(=O)NCc2ccco2)c(=O)c2ccccc21	4	-0.035	27	0.63
SMILES	Measles CPE	ROMK primary	Insulin prom inh	SDO1 yeast rescue
Cc1nn(C)c(C)c1NC(=O)c1cc2nc(-c3ccco3)cc(C(F)(F)F)n2n1	x	0.4	x	x
CCOc1ccc(C(C)=O)cc1Cn1nc(C(=O)O)c2ccccc2c1=O	50*	x	x	-0.22
Cc1cccc(C(=O)Nc2cccc(Br)c2)c1[N+](=O)[O-]	x	0.056	x	x
NC(=O)CSc1nnc(Cn2c(=O)sc3ccccc32)n1CCc1ccccc1	19	x	x	-0.08
CCC(C)(C)n1nnnc1CN1CCc2ccccc21	73*	-1.6	50	-0.11
Cc1ccc(S(=O)(=O)Nc2c3ccccc3nc(=O)n2-c2ccccc2)cc1	35*	x	-47	-0.52
CS(=O)(=O)NCCCNc1c(Cl)cccc1[N+](=O)[O-]	24	-0.037	74*	0.02
CCOC(=O)c1ccc2[nH]c(C)cc(=O)c2c1	7	x	x	-0.32
c1cc2c(cnc3cscc32)s1	34*	0.17	-45	0.99
C[C@H](CO)NC(=O)[C@H](C)[C@H]1C[C@]1(C)[C@H](NC(=O)OCc1ccccc1)c1ccccc1	17	-0.019	0	0.19
O=C(CN1C(=O)C2CC=CCC2C1=O)Nc1ccc(S(=O)(=O)N2CCOCC2)cc1 (configuration not stated)	x	-0.52	73*	x
O=C(Nc1ccccc1N1CCOCC1)c1ccc(Cl)nc1	x	0.64	x	x
Cc1ccc(C(=O)NNC(=S)NC(=O)c2ccc(Cl)cc2Cl)cc1	5	5.8*	7	0.56
CCOC(=O)Cn1c(S(=O)(=O)Cc2cccc(F)c2)nc(-c2ccccc2)c1-c1ccccc1	31*	x	-59	-1.2
CCCn1c(SCC(=O)N2c3ccccc3Sc3ccccc32)nc2ccccc21	33*	1.3	27	0.16
CCOc1ccc(C2CC(=O)NC3=C2C(=O)CCC3)cc1 (configuration not stated)	19	1.1	x	0.12
COC(=O)c1cc(C(=O)OC)cc(N2C(=O)CN=C2Nc2nc(C)cc(C)n2)c1	7	x	-250	-0.16
COc1cccc(/C=N/NC(=O)c2ccc(COc3ccc(Cl)cc3Cl)o2)c1	52*	x	x	-0.49
COc1cccc(/C=N/N2CCN(c3ccccc3OC)CC2)c1	49*	x	-63	0
O=c1cc(O)c2ccccc2n1Cc1ccccc1F	x	0.11	9	x
CN=c1scc(C)n1/N=C/c1ccc(O)cc1	8	x	0	0.41
CCOC(=O)/C(=C/c1c[nH]c2ccccc12)NC(C)=O	8	x	17	0
COc1ccc(-n2nnnc2-c2ccccc2)cc1	3	0.78	-45	0.4
Oc1ccc(/C=N/NC2=NCCCCC2)cc1	21	0.46	16	0.98
CCNC(=S)NNC(=O)C1CCCCC1	28*	0.034	x	1.4
SMILES	Measles CPE	ROMK primary	Insulin prom inh	SDO1 yeast rescue
Cc1cccc(C(C)C)c1NC(=O)COC(=O)Cc1ccsc1	2	x	x	0.99
CSc1ccccc1NC(=O)CO/N=C(\C)c1cc2ccccc2o1	10	0.36	-6	-0.22
COc1cccc(C(=O)N/N=c2\sc3ccccc3n2C)c1	26*	0.094	45	1.1
C/C=N\NC(=O)COc1cc(C)ccc1C	x	-0.41	x	x
O=C1CC(NNc2ccccc2)C(=O)N1c1ccc(N2CCCCC2)cc1 (configuration not stated)	x	0.0091	x	x
O=S(=O)(N1CCOCC1)n1c(Cc2ccccc2)nc2ccccc21	13	x	70*	-0.83
O=C(COc1ccc(Br)cc1CO)Nc1ccc(F)cc1	5	-0.37	x	-0.09
O=C(Nc1cccnc1)C1(c2ccc(Cl)cc2)CCCC1	11	-0.13	11	0.19
Cc1cc(C)c(-c2c(O)c3cnn(-c4ccccc4)c3[nH]c2=O)c(C)c1	9	-0.088	67*	1.2
Cc1ccc(C)c(NS(=O)(=O)c2ccc(OCC(=O)NCc3ccco3)cc2)c1	13	-0.81	69	-1.2
CCc1c(C(=O)NCc2ccccc2Cl)[nH]c(C)c1C(C)=O	34*	x	x	0.35
N#Cc1c(NC(=O)c2ccccc2Cl)n(Cc2ccccc2)c2nc3ccccc3nc12	47*	x	x	-2.3
c1ccc(OCCCCn2cnc3ccccc32)cc1	3	x	-371	-1
CC(NC(=O)CCSc1nc(-c2ccc3c(c2)OCO3)cc(C(F)(F)F)n1)c1ccccc1 (configuration not stated)	20	x	-43	-2.2
O=C(CSc1nnc(CNC(=O)c2ccccc2F)o1)NCc1ccccc1	x	0.95	0	x

Bioassay records from PubChem BioAssay.
